According to PubChem BioAssay AID1159580 (chemical genetic matrix, 2015):
Values joined by “and” are separate entries in the source; they are usually repeats but may differ in a detail not shown here. Identical values can stand only once. In all, about 5,500 compounds went through this assay and about 2,000 (36%) were called active. Not shown: some 18% with an inconclusive outcome. Cut-off read from the data, not from the text of the source: active = normalized growth mostly below about 0.91 (no sharp cut-off); inconclusive = no clear call, values can overlap the other calls; inactive = mostly above about 0.92. Some of the results follow.

Test: chemical genetic growth profiling, strain panel (AID 1159580);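 note: tested at 20 µM; growth read once vehicle control cultures reached saturation at 30 °C; 1 = growth at the plate median or of vehicle wells; lower values mean less growth of the strain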
Conditions: S. cerevisiae deletion strains, growth OD

Measured: normalized growth

CCS(=O)(=O)CCn1c([N+](=O)[O-])cnc1C
inactive: locus YAL013W, strain DEP1, hits give low values 1.03 | locus YAL021C, strain ccr4, hits give low values 0.999 | locus YAL026C, strain drs2, hits give low values 0.995 | locus YAL030W, strain snc1, hits give low values 1.01 | locus YBL061C, strain skt5, hits give low values 1.01 | locus YBR009C, strain hhf1, hits give low values 0.962 | locus YBR021W, strain FUR4, hits give low values 1.01 | locus YBR023C, strain chs3, hits give low values 0.998 | locus YBR171W, strain sec66, hits give low values 1 | locus YBR229C, strain ROT2, hits give low values 1.01 | locus YBR231C, strain swc5, hits give low values 1 | locus YBR279W, strain paf1, hits give low values 0.985 | locus YCL011C, strain gbp2, hits give low values 1 | locus YCL016C, strain dcc1, hits give low values 1.02 | locus YCL029C, strain bik1, hits give low values 1.01 | locus YCL061C, strain MRC1, hits give low values 1.01 | locus YCL069W, strain vba3, hits give low values 0.974 | locus YCR088W, strain abp1, hits give low values 0.986 | locus YDL005C, strain med2, hits give low values 1.01 | locus YDL035C, strain GPR1, hits give low values 1.04 | locus YDL040C, strain nat1, hits give low values 0.995 | locus YDL074C, strain BRE1, hits give low values 1.06 | locus YDL101C, strain DUN1, hits give low values 1.01 | locus YDL134C, strain PPH21, hits give low values 1 | locus YDL185W, strain tfp1, hits give low values 1.02 | locus YDL192W, strain arf1, hits give low values 1.01 | locus YDR001C, strain nth1, hits give low values 0.991 | locus YDR069C, strain doa4, hits give low values 0.977 | locus YDR101C, strain arx1, hits give low values 1.01 | locus YDR137W, strain rgp1, hits give low values 0.957 | locus YDR150W, strain NUM1, hits give low values 1.02 | locus YDR159W, strain sac3, hits give low values 0.965 | locus YDR162C, strain NBP2, hits give low values 1.02 | locus YDR195W, strain ref2 0.952 | locus YDR297W, strain sur2, hits give low values 1 | locus YDR318W, strain mcm21, hits give low values 1.04 | locus YDR334W, strain swr1, hits give low values 0.966 | locus YDR335W, strain msn5, hits give low values 0.993 | locus YDR388W, hits give low values 1.01 | locus YDR392W, strain spt3, hits give low values 1.02 | locus YDR502C, strain sam2, hits give low values 1.01 | locus YEL003W, strain gim4, hits give low values 0.995 | locus YEL037C, strain rad23, hits give low values 0.981 | locus YEL061C, strain CIN8 (second series), hits give low values 0.998 | locus YEL061C, strain CIN8, hits give low values 1.01 | locus YER015W, strain faa2, hits give low values 1 | locus YER016W, strain bim1, hits give low values 1.01 | locus YER110C, hits give low values 1.02 | locus YER111C, strain swi4, hits give low values 1.02 | locus YER155C, strain BEM2 (second series), hits give low values 0.99 | locus YER155C, strain BEM2, hits give low values 0.996 | locus YER167W, strain BCK2, hits give low values 1.05 | locus YFR010W, strain ubp6, hits give low values 0.967 | locus YGL078C, strain dbp3, hits give low values 1 | locus YGL086W, strain mad1, hits give low values 1.05 | locus YGL167C, strain pmr1, hits give low values 0.994 | locus YGL173C, strain kem1, hits give low values 1.02 | locus YGL227W, strain vid30, hits give low values 1 | locus YGL240W, strain doc1, hits give low values 0.977 | locus YGL248W, strain PDE1, hits give low values 1 | locus YGL253W, strain hxk2, hits give low values 0.997 | locus YGR078C, strain PAC10, hits give low values 1.03 | locus YGR135W, strain pre9, hits give low values 1.01 | locus YGR229C, strain SMI1, hits give low values 1.02 | locus YGR252W, strain gcn5, hits give low values 1.01 | locus YHR013C, strain ard1, hits give low values 1.04 | locus YHR027C, strain rpn1, hits give low values 1.01 | locus YHR030C, strain SLT2, hits give low values 1.01 and 0.981 | locus YHR079C, strain IRE1 (second series), hits give low values 1.02 | locus YHR079C, strain IRE1, hits give low values 0.957 | locus YHR094C, strain hxt1, hits give low values 1.01 | locus YHR129C, strain ARP1, hits give low values 1.01 | locus YHR142W, strain chs7, hits give low values 1.01 | locus YHR200W, strain rpn10, hits give low values 1.02 | locus YIL066C, strain RNR3, hits give low values 1.02 | locus YIL073C, strain SPO22, hits give low values 1.1 | locus YIL125W, strain kgd1, hits give low values 1.01 | locus YIR030C, strain dcg1, hits give low values 1.01 | locus YJL092W, strain hpr5, hits give low values 1 | locus YJL095W, strain BCK1 (second series), hits give low values 0.989 | locus YJL095W, strain BCK1, hits give low values 1.02 and 0.959 | locus YJL115W, strain asf1, hits give low values 0.98 | locus YJL129C, strain trk1, hits give low values 1 | locus YJL134W, strain LCB3, hits give low values 1.01 | locus YJL154C, strain vps35, hits give low values 0.984 | locus YJL164C, strain tpk1, hits give low values 1 | locus YJL166W, strain qcr8, hits give low values 0.996 | locus YJL168C, strain set2, hits give low values 1.01 | locus YJL187C, strain SWE1 (second series), hits give low values 1.01 | locus YJR043C, strain POL32, hits give low values 1.08 | locus YJR066W, strain TOR1, hits give low values 0.945
